The record followed here is publication PMC4552634, “A New Set of Chemical Starting Points with Plasmodium falciparum Transmission-Blocking Potential for Antimalarial Drug Discovery” (PLoS ONE, 2015).

Hit rate of the full screen: of about 13,000 compounds, about 3,200 (25%) showed an effect of 50% or more. Some of the results follow.

The subject of the assay is P. falciparum stage V gametocytes. Further details: BacTiter-Glo ATP luminescence viability of purified stage V gametocytes in 384-well plates, per cent inhibition versus DMSO. Conditions: 48 h, 5 µM; inhibitor.
For `O=C(Cc1ccc[n+]([O-])c1)Nc1cccc(-c2cccc(-c3nc4cc(C(F)(F)F)ccc4[nH]3)c2)c1` [TCMDC-136990], the % Inhibition (as a rule, the drop in the measured response relative to a control, in per cent) was -75.57%.
In the case of `O=C(O)C(F)(F)F.O=C1CCCN1CCCNCc1ccc(-c2ccc(-c3nc4cc(C(F)(F)F)ccc4[nH]3)cc2)cc1` [TCMDC-132760] it was 37.39%; in that of `N#Cc1c(F)cc(N2CCC(NCC[C@H](N)Cc3ccc(F)c(F)c3)CC2)cc1F` [TCMDC-132121], 103.9%.
In the case of `CCc1ccc(C2=Nn3c(nnc3-c3cccs3)SC2)cc1` [TCMDC-124336] it was 80.16%; in that of `CCCCOC(=O)c1ccc(NC(=O)Nc2ccc(Cn3ncc(N4CCCNCC4)c(Cl)c3=O)cc2)cc1` [TCMDC-133323], -2.086%.
The same measure for `Cc1cc(C2CCCCN2C)ccc1-c1ccc(C(=O)N2CCc3cc4c(cc32)C2(CCN(C)CC2)CO4)cc1` (stereo not drawn) [TCMDC-139081]: 76.58%; for `O=C(NCC1CC1)C1CCN(C(c2ccccc2)c2cc(F)cc(F)c2)CC1` (stereo not drawn) [TCMDC-135513]: 62.39%.
As for `CN(CCN(C)C(=O)NCc1ccccc1)C(=O)NCc1ccccc1` [TCMDC-138997], the “% Inhibition” value is given as -5.894%.
The same measure for `OCC1CCN(Cc2cccc(-c3cccc(-c4nc5ccc(C(F)(F)F)cc5[nH]4)c3)c2)CC1` [TCMDC-133129]: 41.06%; for `CCn1ccc2c3c(N)nc(N)nc3ccc21` [TCMDC-139864]: 0.4857%.
With `Cc1cc(I)ccc1Nc1nc2nonc2nc1Nc1ccc(I)cc1C` [TCMDC-124083], the “% Inhibition” value came to 56.47%.
In the case of `CCCCCCCNc1cc(C)nc2ccc(OC)cc12.Cl` [TCMDC-137622] it was 19.17%.
Consider `O=[N+]([O-])c1ccc(-c2ccc(C=NNc3nc(Nc4ccccc4)nc(Nc4ccccc4)n3)o2)cc1` [TCMDC-124230], for which the “% Inhibition” value is -25.78%.
In the case of `c1ccc(CN2CCC(Nc3ccc(-c4cn[nH]c4-c4ccccn4)nc3)CC2)cc1` [TCMDC-138750] it was 73.03%.
In the case of `Nc1nc(N)c2c(Sc3ccccc3)cccc2n1` [TCMDC-131943] it was 8.754%; in that of `CCNc1cc(C(=O)N[C@@H](Cc2ccccc2)[C@H](O)CNCCc2ccccc2)cc(N2CCCCS2(=O)=O)c1` [TCMDC-135171], -2.363%; in that of `Cc1ccc(NCc2cccc(F)c2)cc1S(=O)(=O)N[C@@H]1CCN(C#N)C1` [TCMDC-134125], -7.553%.
In the case of `CC(C)[C@H](NC(=O)c1ccc(O)c(-c2cccc(C(F)(F)F)c2)c1)C(=O)NC1CCCc2ccccc21` (stereo partly shown) [TCMDC-140819], the “% Inhibition” value is recorded as -19.12%.
The same measure for `CC(C)COc1ccc(Cl)cc1Nc1nc(-c2nc3ccccc3[nH]2)cs1` [TCMDC-137041]: 2.246%.
The same measure for `CC(C)COc1ccc(Cl)cc1Cc1ccc(-c2nc3c(cnc4ccccc43)[nH]2)o1` [TCMDC-136650]: 61.46%; for `O=C(NCc1cccs1)[C@H](Cc1ccccc1)Nc1ccnc(NCCc2ccccc2)n1` [TCMDC-134810]: 62.6%; for `CC(C)N(CCOc1ccc2c(c1)N(C(=O)Nc1cc(Br)cc(C(F)(F)F)c1)CC2)C(C)C` [TCMDC-140250]: -0.9347%.
In the case of `COCCN1CCC(N(Cc2ccc(-c3ccc(C(F)(F)F)cc3)cc2)C(=O)Cn2c(CCc3cccc(F)c3F)cc(=O)c3c2CCC3)CC1` [TCMDC-141266] it was 34.4%.
With `CNCCNCc1cccc(-c2cccc(-c3nc4c(C)cccc4[nH]3)c2)c1` [TCMDC-132825], the “% Inhibition” value was 101.1%.
In the case of `CC(C)C[C@H](NC(=O)c1cc2ccccc2s1)C(=O)N[C@H]1CCN(Cc2ccc(OCCN3CCNCC3)c3ccccc23)C1` [TCMDC-140289] it was 107.5%; in that of `Cc1cc(N2Cc3ccccc3C2)nc(Nc2cccc(C#N)c2)n1` [TCMDC-134199], -14.79%; in that of `C[C@@H](CNc1ccnc(Nc2ccc3[nH]c(=O)[nH]c3c2)n1)c1ccccc1` [TCMDC-136803], -37.25%.
Take `O=C1CCCN1CCCNCc1cccc(-c2ccc(-c3nc4ccc(C(F)(F)F)cc4[nH]3)cc2)c1` [TCMDC-132761]: the “% Inhibition” value is on record as -39.05%.
The same measure for `Clc1ccc2c(Cl)c(CNCCCNc3nc4ccccc4[nH]3)[nH]c2c1` [TCMDC-139967]: -22.32%; for `CCN(CC)CCNC(=O)c1ccc(NC(=O)c2cn(-c3ccccc3)nc2-c2cccs2)cc1` [TCMDC-124032]: 29.35%.
The same measure for `Cc1cccc2nc(-c3ccc(-c4cccc(NC(=O)COc5ccccc5C(N)=O)c4)s3)[nH]c12` [TCMDC-132133]: 0.7486%; for `CC(C)(C)n1nnnc1C(c1cccnc1)N(Cc1ccccc1)Cc1ccc(Cl)cc1` (stereo not shown) [TCMDC-123530]: 11.45%; for `O=C(CCc1nc2c(cnn2-c2ccccc2)c(=O)[nH]1)NC1CCSc2ccccc21` (stereo not shown) [TCMDC-124875]: -14.45%.
On to `O=C(Nc1cccc(C2=NCCCN2)c1)Nc1cccc(C2=NCCCN2)c1` [TCMDC-137203], for which the “% Inhibition” value is listed as -4.824%.
Consider `CCOC(=O)c1[nH]c(-c2cccc(F)c2)nc1N` [TCMDC-131794], for which the “% Inhibition” value was -46.62%.
In the case of `Cc1c(NC(=O)COc2ccc(Cl)cc2C(=O)c2cc(F)cc(C(F)(F)F)c2)ccc2ncsc12` [TCMDC-138907] it was 4.382%; in that of `Cc1nc(N/C=C/c2ccc(O)cc2)cc(N2CCCC2)n1` [TCMDC-135162], 20.32%; in that of `CCOC(=O)N1NC(=O)N(c2ccccc2)C1(c1ccccc1)c1ccccc1` [TCMDC-142002], -11.41%.
In the case of `O=C(Cn1c(CCc2cccc(F)c2F)cc(=O)c2cccnc21)N(CCN1CCCC1)Cc1ccc(-c2ccc(C(F)(F)F)cc2)cc1` [TCMDC-141463] it was 53.17%; in that of `N#Cc1cc([N+](=O)[O-])ccc1-n1nc(C(N)=O)n(Cc2cccc(F)c2)c1=S` [TCMDC-134721], 80.05%.
With `CC(Cc1ccc(OCC(=O)NCC2CCN(CCc3cccc(Cl)c3)CC2)cc1)NCCc1cccc(Cl)c1` (stereo not drawn) [TCMDC-139834], the “% Inhibition” value is 46.25%.
For the compound `CCCCCOc1ccc(C(=NC)N(CCCCC)CCCCC)c2ccccc12` [TCMDC-137703], the “% Inhibition” value is recorded as 109.8%.
In the case of `CCNc1cc(C(=O)N[C@@H](Cc2ccccc2)[C@H](O)CNC(C)(C)CSCC(C)C)cc(N2CCCC2=O)c1` [TCMDC-134311] it was 69.93%.
